In PubChem BioAssay (Tox21) one finds Potency data, which are given here for eight compounds.

Assay [1] deals with Acetylcholinesterase (Homo sapiens) (UniProt P22303). Description: Acetylcholinesterase (AChE) small molecule antagonists: enzyme-based qHTS assay (AID 1347397). Also: nearly all actives have a fitted effect of over 55% in size. As to conditions: Potency: AChE enzyme activity inhibition; outcome: AChE enzyme activity inhibition. In a few lines:
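Recombinant human AChE, dispensed at 50 mU/mL, was preincubated with Tox21 10K compounds or DMSO vehicle for 30 min at room temperature. DTNB plus acetylthiocholine was then added, and thiocholine was measured colorimetrically after a further 10 min.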

For assay [2] the target is unchanged. Description: Acetylcholinesterase (AChE) small molecule antagonists: fluorescence cell-based qHTS assay (AID 1347398). Also: nearly all actives have a fitted effect of over 50% in size. Also: potency is read from the fitted curve at half-maximal effect. As to conditions: Potency: AChE activity; outcome: AChE activity. In a few lines:
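Human SH-SY5Y cells were plated overnight at 37 C, exposed to compound for 30 min at 37 C, 5% CO2, then given acetylthiocholine plus Thiolite Green for 40 min at room temperature; thiocholine fluorescence (Ex/Em 490/520 nm) reports endogenous AChE activity.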
(In qHTS, concentration-response curves come from the screen itself.)

The target is the same in assay [3]. Kind of assay: Acetylcholinesterase (AChE) small molecule antagonists: enzyme-based qHTS assay with human liver microsomes (AID 1347399). Also: nearly all actives have a fitted effect of over 60% in size. As to conditions: Potency: qHTS inhibition; outcome: qHTS inhibition. Summed up:
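Recombinant human AChE (50 mU/mL in the enzyme mix) and human liver microsomes (0.25 mg/mL final) were preincubated with compound and NADPH (0.25 mg/mL final) for 30 min at 37 C. Acetylthiocholine/DTNB was then added; thiocholine was read colorimetrically after 10 min at room temperature.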

Structures are written as SMILES. Results filed as inconclusive are left out. The source made the active and inactive calls. Calls follow the shape of the full dose curve.

Acetylcholinesterase (Homo sapiens), sequence (P22303 whole entry, looked up): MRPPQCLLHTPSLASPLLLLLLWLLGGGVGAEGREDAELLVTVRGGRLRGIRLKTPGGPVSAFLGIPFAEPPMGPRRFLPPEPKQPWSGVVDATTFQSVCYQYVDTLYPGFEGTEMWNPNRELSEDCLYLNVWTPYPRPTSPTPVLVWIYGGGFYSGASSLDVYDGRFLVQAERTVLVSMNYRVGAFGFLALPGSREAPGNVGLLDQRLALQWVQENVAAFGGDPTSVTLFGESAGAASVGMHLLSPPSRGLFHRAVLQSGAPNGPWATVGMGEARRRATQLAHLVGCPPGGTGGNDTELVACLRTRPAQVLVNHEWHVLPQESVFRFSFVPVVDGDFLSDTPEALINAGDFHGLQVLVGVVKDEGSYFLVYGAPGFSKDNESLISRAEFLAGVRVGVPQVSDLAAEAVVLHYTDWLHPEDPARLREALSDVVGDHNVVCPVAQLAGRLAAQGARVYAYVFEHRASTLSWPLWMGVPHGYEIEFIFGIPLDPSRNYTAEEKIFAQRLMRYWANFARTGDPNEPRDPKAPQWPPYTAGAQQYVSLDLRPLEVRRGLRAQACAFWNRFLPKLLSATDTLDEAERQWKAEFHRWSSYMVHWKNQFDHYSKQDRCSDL

On to `CCc1cc(S(=O)(=O)O)c2cc(C(C)C)cccc1-2`, for which the Potency result in assay [1], in assay [2] and in assay [3] was “inactive” each time.
Consider `COc1cc(OC)cc(OC)c1`, for which the Potency entry in assay [1], in assay [2] and in assay [3] was “inactive” each time.
With `CCCC[N+](C)(CCCC)CCCC`, the Potency result in assay [1], in assay [2] and in assay [3] was “inactive” throughout.
`FC(F)(F)C(F)(F)C(F)(F)C(F)(F)C(F)(F)C(F)(F)CCI`: the Potency result in assay [1], in assay [2] and in assay [3] was “inactive” in each case.
Regarding `O=C1c2ccccc2-c2ccccc21`, the Potency entry in assay [1], in assay [2] and in assay [3] was “inactive” throughout.
Consider `Cc1nccn1CC1CCc2c(c3ccccc3n2C)C1=O` (centres undefined), for which the Potency result in assay [1] and in assay [3] was “inactive” throughout. For the same compound, the Potency in assay [2] is 15.5 µM (active).
For the compound `CCCCCCOC(=O)CC(CC(=O)OCCCCCC)(OC(=O)CCC)C(=O)OCCCCCC`, the Potency result in assay [1], in assay [2] and in assay [3] was “inactive” in each case.
Take `CCCOC(=O)c1ccc(O)cc1`: the Potency result in assay [1], in assay [2] and in assay [3] was “inactive” throughout.
